Results from PubChem BioAssay (NCI).
The panel holds about 83,000 compounds, 20% with a hit somewhere; the sample as a whole holds those more often.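 Cell lines were cultured in 96-well plates, exposed to a single compound concentration, and assessed for percent growth 48 hours later.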 Unmarked numbers belong to inactive results. Activity calls are given as the source filed them. The calls were made as follows: active = growth percent below 10; inactive = the rest.

Assays:
Test in all cases: NCI-60 one-dose screen, 48 h (100 = growth as untreated, 0 = no growth, -100 = all killed)
Conditions in all cases: 10 µM unless noted
NCI-H23 lung = system: NCI-H23 lung
NCI-H226 lung = system: NCI-H226 lung
NCI-H322M lung = system: NCI-H322M lung
HOP-62 NSCLC = system: HOP-62 NSCLC
NCI-H460 lung = system: NCI-H460 lung
HOP-92 NSCLC = system: HOP-92 NSCLC
NCI-H522 lung = system: NCI-H522 lung
A549/ATCC NSCLC = system: A549/ATCC NSCLC
786-0 renal = system: 786-0 renal
COLO 205 colon = system: COLO 205 colon
DU-145 prostate = system: DU-145 prostate
K-562 leukemia = system: K-562 leukemia
MALME-3M melanoma = system: MALME-3M melanoma
MDA-MB-231 breast = system: MDA-MB-231 breast
RXF 393 renal = system: RXF 393 renal
SF-268 CNS = system: SF-268 CNS
SF-295 CNS = system: SF-295 CNS
SF-539 CNS = system: SF-539 CNS
UACC-257 melanoma = system: UACC-257 melanoma
M14 melanoma = system: M14 melanoma

Structure (SMILES) | growth (NCI-H23 lung) | growth (NCI-H226 lung) | growth (NCI-H322M lung) | growth (HOP-62 NSCLC) | growth (NCI-H460 lung) | growth (HOP-92 NSCLC) | growth (NCI-H522 lung) | growth (A549/ATCC NSCLC) | growth (786-0 renal) | growth (COLO 205 colon) | growth (DU-145 prostate) | growth (K-562 leukemia) | growth (MALME-3M melanoma) | growth (MDA-MB-231 breast) | growth (RXF 393 renal) | growth (SF-268 CNS) | growth (SF-295 CNS) | growth (SF-539 CNS) | growth (UACC-257 melanoma) | growth (M14 melanoma)
C[C@@H]1NC(=O)[C@H](Cc2ccccc2)N(Cc2cccnc2)C1=O | 101% | 90.4% | 109% | 94.8% | 102% | 84.7% | 95.9% | 94.6% | 90.3% | 105% | 108% | 89% | 101% | 97.3% | 108% | 104% | 97% | 101% | 91.7% | 93.8%
N#Cc1c(-c2cccc(Cl)c2)cc(-c2cccnc2)[nH]c1=O | 85.6% | 87.9% | 94.4% | 69.5% | 96.3% | 80.2% | 76.1% | 93% | 96.7% | 93.4% | 94.9% | 43.9% | 62.5% | 81.9% | 100% | 79.9% | 75.9% | 71.6% | 68.2% | 54.2%
Cc1ccc(-c2nc(SCC(=O)N3CCN(c4cc5c(cc4F)c(=O)c(C(=O)O)cn5C4CC4)CC3)nc(Cl)c2C#N)cc1 | 100% | 104% | 101% | 90.4% | 103% | 112% | 93.8% | 107% | 97.8% | 108% | 106% | 98.2% | 106% | 99.7% | 106% | 93.5% | 97.4% | 100% | 99.3% | 99%
NCCCNc1nc2ccccc2c2c(=O)c3cc(Cl)ccc3sc12 | 45.7% | 93.1% | 39.5% | -82.9% (active) | -83.8% (active) | -7.36% (active) | -83.6% (active) | -18.4% (active) | 2.76% (active) | -83.6% (active) | -76.9% (active) | -70.1% (active) | -38.3% (active) | -82.9% (active) | 47.1% | 37.7% | 4.81% (active) | 55.7% | 74.9% | -48.2% (active)
CC(=O)c1sc(-c2ccc(F)cc2)cc1O | 96.4% | 103% | 98.3% | 111% | 108% | 102% | 99.2% | 97.2% | 96.7% | 116% | 97.7% | 88.5% | 99% | 127% | 111% | 97.2% | 105% | 114% | 100% | 95.1%
CCN(CC)CCCC(Cc1ccccc1)Nc1c2ccc(Cl)cc2nc2ccc(OC)cc12 (stereo not given) | 67.1% | 84.4% | 9.3% (active) | 67.3% | 28.6% | -4.73% (active) | 1.88% (active) | 39.3% | -22.6% (active) | -42.3% (active) | 62.3% | -39.2% (active) | -78.3% (active) | -31.3% (active) | -51.7% (active) | 51.9% | -37.9% (active) | -87.5% (active) | -40.8% (active) | -76.9% (active)
COc1ccc(/C=C2\CN(C(=O)C(Cl)Cl)C/C(=C\c3ccc(OC)c(OC)c3)C2=O)cc1OC | -51.8% (active) | 42.8% | 30% | 34.3% | -51.9% (active) | -7.03% (active) | -14.1% (active) | 4.8% (active) | -94.9% (active) | -2.98% (active) | -16% (active) | 4.57% (active) | -70.9% (active) | 7.12% (active) | -67.1% (active) | 17.8% | -39.6% (active) | -23.8% (active) | 18.4% | -72.6% (active)
CCCC(=O)NC(c1ccc2c(c1)OCO2)c1cc(Cl)c2cccnc2c1O (stereo not given) | 48.3% | 50.4% | 42.1% | 23.1% | 22.7% | 39.4% | 13.8% | 30.7% | 32.4% | 11.5% | 53.7% | 11.4% | 42.5% | 34.9% | 59.9% | 37.7% | 12.7% | 18.6% | 37.8% | 26.3%
CC(=O)c1ccc(-n2cc(CN3CCN(c4cc5c(cc4F)c(=O)c(C(=O)O)cn5C4CC4)CC3)nn2)cc1 | 83.5% | 69.6% | 89.2% | 78.7% | 91.2% | 79.9% | 89.2% | 89.8% | 87.9% | 110% | 104% | 101% | 94.9% | 97.1% | 72% | 85.3% | 95.9% | 92.6% | 96.7% | 90.1%
Cn1cc(-c2csc(-c3cn(CCCN4CCOCC4)c4ccc(F)cc34)n2)c2cccnc21 | 63.7% | 51.9% | 79% | 71.7% | 41% | 40.8% | 49.5% | 66.1% | 57.4% | 51.3% | 80.3% | 0.484% (active) | 87.4% | 25.1% | 36.1% | 66.6% | 11.2% | 57.6% | 78.5% | 46.2%
O=C(/C=C/C12c3ccccc3C(c3ccccc31)C1C(=O)NC(=O)C12)c1ccc(Cl)cc1Cl (stereo not given) | 32.9% | 78.7% | 41.4% | 21% | 8.61% (active) | 37.6% | 9.1% (active) | 37.4% | 19.1% | -8.3% (active) | 23% | 7.41% (active) | 48.2% | 19.3% | -4.59% (active) | 33.3% | 40.8% | 39.4% | 41% | 24.4%
C=C(C)[C@@H]1CC[C@]2(C(=O)N3CCN(C)CC3)CC[C@]3(C)[C@H](CC[C@@H]4[C@@](C)(CCC(=O)O)[C@H](C(=C)C)CC[C@]43C)[C@@H]12 | 95.4% | 93.3% | 98.5% | 95.5% | 78% | 78.6% | 73.5% | 65.7% | 90.2% | 94.3% | 99.9% | 58% | 87% | 91.2% | 93.3% | 80.6% | 78.8% | 92.6% | 83.5% | 87.1%
COc1cccc(CNc2c3ccccc3nc3ccccc23)c1OC | 32.4% | 51.6% | 41.6% | 51.2% | 11.6% | -2.4% (active) | 40.1% | 30.3% | 38.8% | 21.5% | 41.7% | 15.5% | 50.6% | 41.9% | 29.9% | 61.7% | 33% | 18.9% | 54.8% | 34.5%
O=C1CCCC1[n+]1ccccc1 (stereo not given) | 108% | 105% | 93.6% | 80.8% | 111% | 97.4% | 62.1% | 72.3% | 82.2% | 86.1% | 105% | 108% | 89.9% | 105% | 121% | 95.2% | 95.1% | 82.6% | 79.2% | 95%
OC1CSSC1Cn1cnc2c(Nc3ccc(OCc4cccc(F)c4)c(Cl)c3)ncnc21 (stereo not given) | -69.4% (active) | 4.07% (active) | -27.8% (active) | -27.2% (active) | -6.17% (active) | 139% | -31.6% (active) | 3.03% (active) | 69.5% | -58.3% (active) | -36.8% (active) | -56.7% (active) | -5.08% (active) | -59.2% (active) | 42.3% | -41.5% (active) | 4.71% (active) | -3.08% (active) | 26.6% | -81.1% (active)
